Drawing on PubChem BioAssay AID862 (The Scripps Research Institute Molecular Screening Center, 2007), this text covers inhibition for 101 compounds.

Hit rate of the full screen: of about 190,000 compounds, about 1,700 (0.89%) were called active. The sample as a whole holds a higher share of actives than the screen did. Values without a mark were called inactive.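 How the source made its calls: active means inhibition above the mean inhibition across all screened compounds plus 3 SD (cut at about 44% in these data); inactive means the rest.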

A word on the inhibition: it is the relative decrease from the control value, in per cent.

This assay is described as follows: blockers of STAT3 transcriptional signaling – U3A cells, luciferase, luminescence, MLSCN library, primary screen (AID 862).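 Further: 0% = DMSO only wells and 100% = 100 µM nifuroxazide control wells.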 The note with it: IL-6 STAT3-luciferase reporter, at 5.5 µM, stronger effect = higher value, host cell line lacks STAT1.
`COc1ccc(N=Cc2c(O)[nH]c3ccccc23)cc1OC`: the inhibition is 40.4%.

With `O=C(c1ccccc1)c1ccc(OCC(O)CN2CCCC2)cc1` (stereo unspecified), the inhibition was -2.9%.

In the case of `CCc1cc2c(N3CCN(c4nnc(CC)s4)CC3)ncnc2s1`, the inhibition is 57.3% (active).

Turning to `COc1ccccc1C1SCCN1C(=O)c1ccc([N+](=O)[O-])cc1` (stereo unspecified), the inhibition is -1.1%.

Turning to `CC(=O)c1c(C)[nH]c(C(=O)Nc2cc(S(=O)(=O)N(C)C)ccc2C)c1C`, the inhibition was 13.2%.

With `CCN1CCCC1CNc1ncnc2c1[nH]c1ccc(F)cc12` (stereo unspecified), the inhibition is -30.1%.

As to `Cc1nc(CNS(=O)(=O)c2cccnc2)cs1`, the inhibition was 5.7%.

Take `COc1cc(OC)cc(C(=O)Nc2ccc(S(=O)(=O)Nc3cc(C)on3)cc2)c1`: the inhibition was 20.2%.

As to `Cc1cc(C)c2[nH]c(=O)c(CN(Cc3ccccc3)C(=S)NCCCN(C)C)cc2c1`, the inhibition is -4.1%.

For the compound `CC(C)OCCCNc1ncnc2c1[nH]c1ccc(F)cc12`, the inhibition was 80.4% (active).

For `CCCCCC(=O)Nc1ccc(-c2cn3cccnc3n2)cc1`, the inhibition was 11.1%.

With `O=c1c2ccccc2nc2n1C(CSCc1ccccc1)CS2` (stereo unspecified), the inhibition was 18.7%.

Turning to `COc1ccc(-n2ncc3c(N4CCc5ccccc54)ncnc32)cc1`, the inhibition is 2.3%.

Take `COc1ccc(/C=C/C(=O)OCC(=O)NCc2cccs2)cc1OC`: the inhibition was -9.7%.

Take `c1c2c(cc3sc(N4CCCCC4)nc13)OCCO2`: the inhibition is 89.7% (active).

On to `COC(=O)Cc1ccc(NC(=S)NCc2ccco2)cc1`, for which the inhibition is 2.5%.

With `c1ccc(-c2nc(NCc3ccco3)c3ccccc3n2)cc1`, the inhibition was -1%.

Take `COc1ccc(NS(=O)(=O)c2ccc(NC(C)=O)cc2)cc1OC`: the inhibition was 47.9% (active).

`O=C(Nc1ccc2c(c1)OCCO2)c1ccncc1`: the inhibition was -8.8%.

As to `Cc1cc(CNC(=O)c2cccc([N+](=O)[O-])c2)c2ccccc2n1`, the inhibition is 12.3%.

Turning to `C=CC[n+]1c(-c2ccc(C)cc2)csc1NNC(=O)Nc1ccccc1`, the inhibition is 46.3% (active).

With `Cc1cc(C)nc(SC2CCCCC2NS(=O)(=O)c2ccc(Cl)cc2)n1` (stereo unspecified), the inhibition was -5.1%.

Take `C/C(=N\NC(=O)CNC(=O)C(c1ccccc1)c1ccccc1)c1ccc(C)cc1`: the inhibition was -6.9%.

For `CCCc1cc(=O)[nH]c(SCC(=O)c2cc(C)n(CCC)c2C)n1`, the inhibition is 10.6%.

Consider `CN1C(=O)/C(=C/c2ccco2)SC1=Nc1cccc(C(=O)O)c1`, for which the inhibition is 3.5%.

Regarding `O=c1oc2ccccc2cc1-c1cn(-c2ccccc2)c(=S)[nH]1`, the inhibition was 108% (active).

`COC(=O)Cn1cc(/C=C/[N+](=O)[O-])c2ccccc21`: the inhibition is -0.7%.

For `CC(=O)NC(Cc1ccc(F)c(F)c1)C(=O)NC1CCN(c2nnnn2-c2ccccc2)CC1` (stereo unspecified), the inhibition is 10.3%.

Take `CC(=O)Nc1ccc(NC(=O)COc2ccc(S(=O)(=O)NC(C)c3ccccc3)cc2)cc1` (stereo unspecified): the inhibition was 16.1%.

In the case of `Cc1c(C(=O)Nc2ccccc2)sc2nc3n(c(=O)c12)CCCCC3`, the inhibition was 10.4%.

On to `O=C(Cc1ccccc1)N1CCN(S(=O)(=O)c2ccc([N+](=O)[O-])cc2)CC1`, for which the inhibition was -1.6%.

For `Cc1ccccc1CN(c1ccc(C(=O)NCC2CCCO2)cc1)S(C)(=O)=O` (stereo unspecified), the inhibition was 1%.

`Nc1ccc(Nc2ccccc2)cc1`: the inhibition is 18.1%.

In the case of `CN(c1nc2ccccc2n2c(-c3ccco3)nnc12)S(=O)(=O)c1ccccc1`, the inhibition was 4.1%.

With `O=C(NCCCn1ccnc1)C(=O)c1cn(CC(=O)N2CCCCCC2)c2ccccc12`, the inhibition is 6.5%.

On to `Cc1cc(F)ccc1S(=O)(=O)Nc1ncnc2scc(-c3ccc(F)cc3)c12`, for which the inhibition is -1.8%.

Consider `CC(C)CNC(=O)CC(NCC(C)C)C(=O)O` (stereo unspecified), for which the inhibition was 17.2%.

For `CCOc1ccc(C(CC(=O)O)n2cnnn2)cc1OC` (stereo unspecified), the inhibition was 17.4%.

Turning to `Cc1ccc(CNC(=O)c2cccnc2Cl)cc1`, the inhibition is 3.5%.

`Cc1ccc(NC(=O)C(=O)NCC2CCN(C(=O)c3cccc([N+](=O)[O-])c3)CC2)cc1`: the inhibition is 6.1%.

Turning to `Cc1ccnc(NC(=O)C(C)N2C(=O)c3ccccc3C2=O)c1` (stereo unspecified), the inhibition was 1.4%.

On to `O=C(Nc1ccc2nccnc2c1)c1ccco1`, for which the inhibition is 14.3%.

Turning to `O=c1oc(/C=C/c2ccccc2)nc2ccccc12`, the inhibition was 44.2% (active).

In the case of `CC(C)(C)c1ccc(Oc2ccc(N)cc2)cc1`, the inhibition is 76.2% (active).

In the case of `O=C(N/N=C/c1ccc([N+](=O)[O-])o1)c1cn(-c2ccccc2)nc1-c1ccc(F)cc1`, the inhibition was 25%.

As to `Cc1nc2ccccc2cc1OCc1ccc(F)cc1`, the inhibition is 73% (active).

As for `Cn1ccc(=NC=C(C#N)C#N)c2ccccc21`, the inhibition was 1.3%.

In the case of `Fc1ccc2[nH]c3c(N4CCN(Cc5ccc6c(c5)OCO6)CC4)ncnc3c2c1`, the inhibition is 65.5% (active).

For `Nc1ncc(-c2cc3ccccc3oc2=O)s1`, the inhibition was 14.8%.

As for `Cc1ccc(CC2CC(=O)N(c3nc(C)cc(C)n3)C2=O)cc1` (stereo unspecified), the inhibition is -0.9%.

With `Cc1csc(SCC(=O)Nc2sccc2C#N)n1`, the inhibition is 44.3% (active).

Take `CCN(CCn1cccn1)Cc1nc(-c2ccc(C(=O)OC)cc2)no1`: the inhibition was 7.7%.

Take `N#Cc1nc(Cc2ccccc2)oc1NCCc1ccccc1`: the inhibition was -13.4%.

Take `CCN(CC)S(=O)(=O)c1ccc2nc(COC(=O)c3n[nH]c4ccccc34)[nH]c2c1`: the inhibition was 19.1%.

Consider `c1ccc(-c2[nH]ncc2-c2nc3ccccc3[nH]2)cc1`, for which the inhibition is 15.2%.

`CCCCSc1nnc(-c2ccc(C)cc2)o1`: the inhibition was 28.9%.

Turning to `CC1CCCCC1NC(=O)CO/N=C/c1ccc(OC(F)F)cc1` (stereo unspecified), the inhibition is -1.1%.

On to `O=C(c1cc(-c2cccs2)on1)N1CCCCC1`, for which the inhibition was 24.7%.

Turning to `CCOC(=O)C(=Cc1ccccc1OC)C(=O)OCC`, the inhibition was 9.9%.

As to `CN1CCN(c2ccc(NC(=O)c3ccc4c(c3)OCCO4)cc2Cl)CC1`, the inhibition was -19.1%.

As for `O=C(CN1C2=NCCN2c2ccccc21)c1cccs1`, the inhibition is 0%.

Consider `Cc1ccc(C2CCN(C(=S)Nc3cccc(Cl)c3)C2)cc1` (stereo unspecified), for which the inhibition was 0.7%.

Consider `CCOc1cccc(/C=N/N2C(=O)CSC2=S)c1O`, for which the inhibition is 2.5%.

As for `COc1cccc(-c2cc(C(=O)N/N=C/c3ccc(OC)c(COC(C)=O)c3)c3ccccc3n2)c1`, the inhibition is -6%.

In the case of `CN(C)S(=O)(=O)c1cccc(NC(=S)N/N=C/C(=O)c2ccccc2)c1`, the inhibition was 8%.

With `S=c1nc(C23CC4CC(CC(C4)C2)C3)nc2sccn12`, the inhibition was 10%.

On to `COC(=O)Cc1ccc(OCC(=O)Nc2ccc(OC(F)(F)F)cc2)cc1`, for which the inhibition was -10.9%.

In the case of `CC(C)(C)NCCCOc1ccc(Cl)cc1C(C)(C)C`, the inhibition is -0.4%.

Regarding `O=C(Nc1ccn(Cc2ccc(F)cc2)n1)c1ccncc1`, the inhibition is 22.9%.

As to `O=C(c1ccc(F)cc1)c1cn(Cc2ccc(F)cc2)c2cc3c(cc2c1=O)OCCO3`, the inhibition is 4.1%.

On to `COc1ccc(Nc2ncc(F)c(N3CCOCC3)n2)cc1`, for which the inhibition was 50.7% (active).

In the case of `O=C(NCCc1ccccc1)c1ccc(OCCOc2ccccc2)cc1`, the inhibition was -1.4%.

As for `CCOC(=O)CNc1nc2ccccc2n2c(C)nnc12`, the inhibition is 24.4%.

For `CCOc1cc(/C=C(/C#N)c2ccc(Cl)cc2)cc(Cl)c1OCC(=O)O`, the inhibition was 63.3% (active).

As to `CCCCCCCCn1c2c(c(=N)c3c1CCC3)CCCC2`, the inhibition is 76.2% (active).

In the case of `CN(C)S(=O)(=O)c1ccc(NC(=O)COC(=O)c2n[nH]c3ccccc23)cc1`, the inhibition was 49.3% (active).

In the case of `Cc1ccc(-n2c(SCC(=O)N/N=C/C=C/c3ccccc3[N+](=O)[O-])nc3ccccc3c2=O)cc1`, the inhibition is 1.3%.

`CCOC(=O)NN1C(=O)c2ccccc2NC1c1cccc(O)c1` (stereo unspecified): the inhibition is -10%.

With `Cn1cnnc1Sc1ccc(CN2CCN(C3CCCC3)C(CCO)C2)o1` (stereo unspecified), the inhibition is -6.5%.

With `Cc1nc(-c2ccc(NC(=O)c3cccs3)cc2)cs1`, the inhibition is 78.1% (active).

Consider `COc1ccc(OCC(=O)Nc2nnc(-c3ccco3)s2)cc1`, for which the inhibition is -12.3%.

For the compound `COc1cccc(CNC(=O)CCC2CCCN(Cc3ccc(OC(F)F)cc3)C2)c1` (stereo unspecified), the inhibition was 13.3%.

Consider `O=C(C/C(=N\NC(=O)c1ccccc1Br)C(F)(F)F)c1cccs1`, for which the inhibition is -8.2%.

Take `Cc1ccc(Nc2nnc(SCc3ccccc3)s2)cc1`: the inhibition is -15.7%.

In the case of `CCC(=O)NC(=Nc1nc2ccccc2s1)NC(=O)CC`, the inhibition is 12.8%.

`CC(C)c1csc(CN2CCC(CO)(Cc3ccccc3)CC2)n1`: the inhibition was 2.1%.

As for `Fc1ccc(CNCc2ccc(Br)cc2)cc1`, the inhibition was 19.2%.

Turning to `COc1ccccc1C(=O)Nc1ccc(OCc2nnc3c4ccccc4c(C)nn23)cc1`, the inhibition is 21.6%.

For `CCCCCc1ccc(-c2ccc(C(=O)O)cc2)nc1`, the inhibition is 52.6% (active).

Turning to `Cc1nc2cc(NC(=O)NC3CC3)ccc2n1C`, the inhibition was 7.5%.

As to `Cc1ccc(-n2ncc3c(=O)[nH]cnc32)c(C)c1`, the inhibition is 10.7%.

As to `COc1cccc2sc(NNC(=O)c3nc4ccccc4s3)nc12`, the inhibition is -23.2%.

`Cc1nn(CC#N)c(=O)n1N(C)c1ncc(C(F)(F)F)cc1Cl`: the inhibition is 6.6%.

For `Cc1ccc(N2C(=O)SC(N(CC(=O)O)c3ccc(C)cc3)C2=O)cc1` (stereo unspecified), the inhibition is 0.7%.

Regarding `CC(Sc1nncn1C)C(=O)Nc1cc(C(F)(F)F)ccc1N1CCOCC1` (stereo unspecified), the inhibition was 0.4%.

On to `Cc1ccc(S(=O)(=O)N2CCN(CC(=O)N/N=C/c3cc([N+](=O)[O-])ccc3Cl)CC2)cc1`, for which the inhibition is -9.8%.

Regarding `O=C(CSc1nc2[nH]ncc2c(=O)n1-c1ccccc1)N1CCCc2ccccc21`, the inhibition is -21.2%.

On to `Cc1ccc2nc(-c3ccc(NC(=O)c4cccnc4)cc3)oc2c1`, for which the inhibition was 67.9% (active).

Take `O=C(/C=C\NCC(=O)c1ccccc1)c1ccccc1`: the inhibition was 22.1%.

`O=C(Nc1ccc(CSc2ccccc2)cc1)c1ccc(CN2CCOCC2)cc1`: the inhibition is 72.7% (active).

`Oc1c(Cl)cc(Cl)c(Cl)c1Cc1c(O)c(Cl)cc(Cl)c1Cl`: the inhibition is 43.6% (active).
